This is part of a sample that, as a whole, favours compounds with a hit. Of some 83,000 tested, about 20% had one in any assay.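 Percent growth is the endpoint: 0 to 100 indicates growth inhibition (40 means 60% inhibition), 0 means no net growth, and negative values indicate cell death.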 Unmarked numbers belong to inactive results. Active and inactive are the calls of the source. Rule for the calls: active = growth percent below 10; inactive = the rest.
How the values were obtained:
Experiment in all cases: NCI-60 one-dose screen, 48 h (100 = growth as untreated, 0 = no growth, -100 = all killed)
Conditions in all cases: 10 µM unless noted
NCI-H23 lung = test system: NCI-H23 lung
NCI-H226 lung = test system: NCI-H226 lung
NCI-H322M lung = test system: NCI-H322M lung
HOP-62 NSCLC = test system: HOP-62 NSCLC
NCI-H460 lung = test system: NCI-H460 lung
HOP-92 NSCLC = test system: HOP-92 NSCLC
NCI-H522 lung = test system: NCI-H522 lung
A549/ATCC NSCLC = test system: A549/ATCC NSCLC
786-0 renal = test system: 786-0 renal
COLO 205 colon = test system: COLO 205 colon

SMILES | growth (NCI-H23 lung) | growth (NCI-H226 lung) | growth (NCI-H322M lung) | growth (HOP-62 NSCLC) | growth (NCI-H460 lung) | growth (HOP-92 NSCLC) | growth (NCI-H522 lung) | growth (A549/ATCC NSCLC) | growth (786-0 renal) | growth (COLO 205 colon)
Nc1cc(-c2ccc(Cl)cc2)nn1-c1nc(-c2ccc(Br)cc2)cs1 | 100% | 96.3% | 93.3% | 97.9% | 105% | 90% | 84.2% | 88.1% | 93.6% | 100%
Nc1ncnc2c1N=C(c1ccc([N+](=O)[O-])cc1)CC(c1ccc3c(c1)OCO3)N2 (stereo not given) | 83.8% | 86.5% | 87.3% | 86.6% | 96.2% | 34% | 84.9% | 96.6% | 98.7% | 96.2%
Cc1nn(-c2ccccc2)c(Oc2ccccc2)c1/C=N/NC(=O)Cn1c(=O)sc2ccccc21 | 37.4% | 69.8% | 74.9% | 57.4% | 55.6% | 50.1% | 40.6% | 37.5% | 74.5% | 28.5%
CC/C(=C(/c1ccc(Cl)cc1)c1ccc(OCCN2CCCC2)cc1)c1ccccc1 | 62% | 93.9% | 93.4% | 99% | 12.3% | 57.5% | 83% | 43.5% | 43.6% | -25.3% (active)
C#C[C@]1(O)CC[C@H]2[C@@H]3CC=C4c5sc(-c6cccc(C)c6)nc5CC[C@]4(C)[C@H]3CC[C@@]21C | 73% | 91.1% | 66.1% | 83.4% | 76.6% | 49.6% | 70% | 75.4% | 32.8% | 107%
CCn1c2ccccc2c2cc(C(O)c3cccc4ncccc34)ccc21 (stereo not given) | -42.3% (active) | 23.7% | 34.8% | 32.8% | 10.1% | 29.3% | 8.82% (active) | 20.7% | 6.42% (active) | -33.9% (active)
COc1ccc(Nc2nccc(Nc3ccc4[nH]ncc4c3)n2)cc1 | 40.3% | 28.1% | 63.2% | 49% | 24.9% | -1.08% (active) | 19.1% | 24% | 43.5% | 26.4%
COC(=O)c1nc(-c2ccccc2)oc1S(=O)(=O)N1CCN(c2ccc(OC)cc2)CC1 | 89.1% | 91.5% | 91.1% | 94.5% | 98.5% | 60% | 48.3% | 95.9% | 60.9% | 61.7%
O=C(c1ccc(F)cc1)C1CCN(CCn2c(=O)[nH]c3ccccc3c2=O)CC1 | 99.6% | 97.8% | 105% | 108% | 122% | 87.8% | 82.9% | 107% | 97% | 103%
Cc1csc(Nc2nc(-c3cccc(Cl)c3)nc(C(Cl)(Cl)Cl)n2)n1 | 79% | 95.6% | -23.1% (active) | 20.3% | 9.9% (active) | 32.7% | 83.6% | 1.73% (active) | 59.5% | -38.6% (active)
Cc1oc2ccc(O)c(CN3CCCCCC3)c2c1C(=O)Nc1ccc(C(F)(F)F)cc1 | 69.9% | 72.4% | 69.3% | 70.4% | 51.5% | 34.9% | 72.5% | 61.2% | 49.5% | 48.7%
CCN1C(=O)N(CC)C2C1NC(=S)N2/N=C/C=C/c1ccccc1 (stereo not given) | 21.4% | -10.1% (active) | 46.1% | 29.3% | 5.19% (active) | 27.8% | -2.87% (active) | 16.9% | 25.6% | -30.4% (active)
Nc1ccc(N)c2c1C(=O)c1cccc([N+](=O)[O-])c1C2=O | -29.1% (active) | 16.6% | 2.12% (active) | 9.73% (active) | -3.34% (active) | 63.3% | 25.6% | 20.8% | 17.4% | 66.3%
COc1cc(C(=O)/C=C/c2c(-c3cccs3)nc3sc(C)cn23)cc(OC)c1OC | 6.64% (active) | 33.1% | 13.3% | -8.11% (active) | -30.6% (active) | -2.76% (active) | -2.1% (active) | 10.6% | 7.58% (active) | 2.63% (active)
CCOC(=O)CSc1nc2sc3c(c2c(=O)n1-c1ccccc1)CCCCC3 | 96.2% | 93% | 108% | 97.6% | 110% | 104% | 80.4% | 104% | 109% | 119%
Cn1ccnc1C(=O)/C=C/c1ccc(C(=O)Nc2c(F)c(F)c(F)c(F)c2F)cc1 | -28.5% (active) | 13% | 6.92% (active) | 1.97% (active) | -41% (active) | 49.7% | 4.29% (active) | 6.57% (active) | -34.6% (active) | -24.2% (active)
CCCC1Cc2cc(-n3nc(C)c4c3CC(C)(C)CC4=O)cc(NC3CCC(O)CC3)c2C(=O)N1 (stereo not given) | 34.5% | 47.7% | 50.5% | 40.1% | 18% | -0.467% (active) | 39.1% | 31.6% | 49.9% | 14%
O=C(OCC(O)(CO)C(=O)NC12CC3CC(CC(C3)C1)C2)c1ccc(Cl)cc1 (stereo not given) | 97.6% | 89.1% | 103% | 103% | 105% | 101% | 88.2% | 91.4% | 99.4% | 102%
C=C(c1ccc(C(=O)O)c(F)c1)c1cc2c(cc1C)C(C)(C)C=CC2(C)C | 76.2% | 65.5% | 90.7% | 70% | 82.1% | 62.4% | 61.5% | 38.1% | 89.2% | 107%
Nc1ccc(Cl)c2c(=O)c3ccccc3[nH]c12 | 71.3% | 77% | 99.8% | 105% | 91.2% | 99.4% | 69.8% | 80% | 77.4% | 90.7%
N#Cc1nn(-c2ccccn2)c(N)c1C#N | 105% | 106% | 107% | 97.1% | 106% | 101% | 67.4% | 97.5% | 98% | 106%
O=C1C2C(c3cccs3)C=C(c3ccc(Cl)cc3)N2C(=S)N1c1ccccc1 (stereo not given) | 94.2% | 86.8% | 102% | 101% | 108% | 97.2% | 98.6% | 101% | 102% | 119%
COc1cccc(NC(=O)c2sc3nc(C)c(C(=O)c4ccccc4)cc3c2N)c1 | 101% | 93.9% | 84.3% | 89.7% | 61.2% | 86.9% | 92.5% | 35.1% | 89% | 107%
C#CCOc1cccc(Nc2ncnc3c(NC(=O)CCl)cccc23)c1 | 6.09% (active) | 48.9% | 72.5% | 95.7% | 51.2% | -62.1% (active) | -73.5% (active) | 47.4% | -45.4% (active) | -55.5% (active)
CCOC(=O)c1c(NC(=S)Nc2ccc([N+](=O)[O-])cc2)sc2c1CCCCC2 | 69.4% | 70.8% | 83.5% | 102% | 69.7% | 0.0405% (active) | 58.7% | 84.4% | 92.9% | 105%
O=C(NCCN1CCOCC1)c1cncnc1Nc1ccc2c(ccn2Cc2ccccn2)c1 | 102% | 95.2% | 105% | 102% | 103% | 93.8% | 83.7% | 101% | 98.5% | 95.6%
O=C1c2c(c3c4cccnc4[nH]c3c3ccc4ccccc4c23)C(=O)N1O | 35.5% | 72.3% | 77.8% | 55.8% | 32.4% | 81.7% | 19.9% | 83.6% | 68.5% | 57.6%
